Records with an inconclusive call do not appear. Entries that show only a call come without a potency. The source made the active and inactive calls. Unless noted, the call rests on the fitted dose curve; in most records, active means well fitted curve in the direction sought with a large enough effect; inconclusive means small, poorly fitted or top-dose-only effect, or another doubt; inactive means no such curve, though single readings can be large; an effect the other way counts as inactive or inconclusive.
Key:
[1] = Validation screen for small molecules that induce genotoxicity in human embryonic kidney (HEK293T) cells expressing luciferase-tagged ELG1 (AID 493106); further: potency means the concentration at half of the fitted maximal effect
Summary of the method: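 HEK293T cells expressing luciferase-tagged ELG1 were exposed to compound or DMSO vehicle for 16 hr at 37 °C, 5% CO2. Genotoxic stress raises ELG1 levels, so increased luciferase signal after ONE-Glo addition and 30 min at room temperature marks hits.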

[2] = target: ATPase family AAA domain-containing protein 5 (Homo sapiens) (UniProt Q96QE3); experiment: Validation screen for small molecules that inhibit ELG1-dependent DNA repair in human embryonic kidney (HEK293T) cells expressing luciferase-tagged ELG1 (AID 493107); further: nearly all actives have a fitted effect of over 70% in size; further: potency means the concentration at half of the fitted maximal effect
Chain of ATPase family AAA domain-containing protein 5 (Homo sapiens) (Q96QE3 whole entry, looked up, the tested form may be a part): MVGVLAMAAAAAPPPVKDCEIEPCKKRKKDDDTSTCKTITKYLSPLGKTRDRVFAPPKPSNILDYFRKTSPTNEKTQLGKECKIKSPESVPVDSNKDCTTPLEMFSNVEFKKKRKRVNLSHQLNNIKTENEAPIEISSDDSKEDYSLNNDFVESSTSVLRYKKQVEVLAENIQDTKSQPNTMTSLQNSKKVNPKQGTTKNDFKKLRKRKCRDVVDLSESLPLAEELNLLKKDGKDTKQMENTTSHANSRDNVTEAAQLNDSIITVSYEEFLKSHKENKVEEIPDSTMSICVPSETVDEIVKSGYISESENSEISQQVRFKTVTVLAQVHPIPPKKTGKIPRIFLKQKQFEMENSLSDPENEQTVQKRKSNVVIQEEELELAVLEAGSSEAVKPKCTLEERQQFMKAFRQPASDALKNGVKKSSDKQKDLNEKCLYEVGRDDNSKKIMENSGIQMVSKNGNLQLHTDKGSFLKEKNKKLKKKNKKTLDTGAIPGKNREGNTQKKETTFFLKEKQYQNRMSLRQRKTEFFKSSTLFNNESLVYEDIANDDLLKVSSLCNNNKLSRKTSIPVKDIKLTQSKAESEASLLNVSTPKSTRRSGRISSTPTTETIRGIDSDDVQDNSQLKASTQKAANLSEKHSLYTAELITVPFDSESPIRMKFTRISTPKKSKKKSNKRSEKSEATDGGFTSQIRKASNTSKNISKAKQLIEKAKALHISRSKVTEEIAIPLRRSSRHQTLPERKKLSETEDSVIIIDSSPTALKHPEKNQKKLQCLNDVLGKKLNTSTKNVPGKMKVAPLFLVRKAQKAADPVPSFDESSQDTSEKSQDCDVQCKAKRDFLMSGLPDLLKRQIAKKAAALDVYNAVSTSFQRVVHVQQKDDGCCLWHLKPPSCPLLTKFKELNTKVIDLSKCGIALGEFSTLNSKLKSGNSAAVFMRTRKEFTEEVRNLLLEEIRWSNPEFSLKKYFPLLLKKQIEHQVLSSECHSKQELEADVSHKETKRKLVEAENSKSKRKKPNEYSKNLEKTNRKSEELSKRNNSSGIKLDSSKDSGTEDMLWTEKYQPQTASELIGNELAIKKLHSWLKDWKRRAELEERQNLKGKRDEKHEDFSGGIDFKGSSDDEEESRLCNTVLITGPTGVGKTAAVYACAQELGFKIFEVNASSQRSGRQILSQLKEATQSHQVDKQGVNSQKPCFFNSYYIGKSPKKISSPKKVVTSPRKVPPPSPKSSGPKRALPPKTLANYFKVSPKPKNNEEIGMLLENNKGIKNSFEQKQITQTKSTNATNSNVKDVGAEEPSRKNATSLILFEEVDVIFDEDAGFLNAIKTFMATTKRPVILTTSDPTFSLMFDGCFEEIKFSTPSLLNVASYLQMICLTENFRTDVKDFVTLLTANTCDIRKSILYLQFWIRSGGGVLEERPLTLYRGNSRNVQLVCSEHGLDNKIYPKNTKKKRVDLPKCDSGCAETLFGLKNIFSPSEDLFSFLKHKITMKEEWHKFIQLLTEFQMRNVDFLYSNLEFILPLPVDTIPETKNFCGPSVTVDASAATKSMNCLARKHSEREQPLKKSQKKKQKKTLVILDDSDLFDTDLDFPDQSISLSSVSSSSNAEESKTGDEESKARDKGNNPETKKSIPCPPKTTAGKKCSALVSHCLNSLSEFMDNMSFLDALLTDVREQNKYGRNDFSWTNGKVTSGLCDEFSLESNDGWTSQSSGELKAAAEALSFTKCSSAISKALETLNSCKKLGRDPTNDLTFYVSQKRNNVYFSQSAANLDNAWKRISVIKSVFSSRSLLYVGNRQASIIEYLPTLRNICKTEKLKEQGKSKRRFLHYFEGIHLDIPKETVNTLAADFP
Summary of the method: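 HEK293T cells expressing luciferase-tagged ELG1 were co-treated with 5-fluorouridine and compound or DMSO for 16 hr at 37 °C, 5% CO2. Luciferase activity was then read with ONE-Glo after 30 min at room temperature; suppressed signal indicates blocked ELG1 function.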

[3] = target: Thyrotropin-releasing hormone receptor (Homo sapiens) (UniProt P34981); experiment: qHTS for Small Molecule Agonists and Allosteric Enhancers of Human TRH Receptor: Validation Screen for Agonists (AID 493127;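 active means calcium activation more than 3 SD above the typical response in the agonist read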;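 further: intracellular calcium rise by fluo-8 fluorescence before TRH EC20 addition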); details: TRH receptor agonist cell assay; at 2 µM; stronger effect = higher value
Chain of Thyrotropin-releasing hormone receptor (Homo sapiens) (P34981 whole entry, looked up): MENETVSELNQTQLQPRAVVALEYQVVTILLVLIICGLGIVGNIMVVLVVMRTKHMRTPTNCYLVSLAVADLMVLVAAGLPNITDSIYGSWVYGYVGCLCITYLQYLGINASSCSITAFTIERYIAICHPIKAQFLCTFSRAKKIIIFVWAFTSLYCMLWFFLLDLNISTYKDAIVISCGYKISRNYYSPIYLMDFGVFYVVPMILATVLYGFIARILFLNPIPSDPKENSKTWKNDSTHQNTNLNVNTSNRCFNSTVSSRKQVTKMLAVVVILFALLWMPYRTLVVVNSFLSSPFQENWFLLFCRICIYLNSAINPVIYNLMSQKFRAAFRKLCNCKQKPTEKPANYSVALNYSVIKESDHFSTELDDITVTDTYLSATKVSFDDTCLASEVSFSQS
Summary of the method: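 TRHR-expressing cells were plated overnight in serum-containing medium, then loaded with fluo-8 calcium dye at room temperature for 30 min–1.5 h. After a 10 s baseline, compound was pin-transferred and calcium fluorescence (ex 480/em 530) read kinetically for agonist response.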

[4] = Nrf2 qHTS screen for inhibitors: Validation (AID 493153; active means well fitted inhibition curve with a large enough effect in the main read-out, with a control signal flat, not every such curve was filed as active); details: Potency: luciferase luminescence; viability change: measured here: cytotoxicity max response
Summary of the method: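 A549 cells carrying an ARE-driven firefly luciferase reporter, in 5% FBS OPTI-MEM, were treated with compounds in concentration-response for 18-24 h at 37°C. Viability was read by CellTiter-Fluor fluorescence, then Nrf2 activity by luciferase luminescence.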

[5] = qHTS for Inhibitors of Cell Surface uPA Generation: Validation Assay (AID 493164);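 further: RAW 264.7 macrophage cells exposed to compound for 18 h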
Summary of the method: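 RAW 264.7, 4000 cells/well, o/n plating; cpd 7-pt 1:5 dilution 2.45 nM–38.3 uM final; 18 h, 37 C/5% CO2; ATP-Lite, 5 s luminescence exposure.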

[6] = Validation screen for small molecules that induce DNA re-replication in SW480 colon adenocarcinoma cells (AID 504364)
Summary of the method: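 SW480 cells seeded at 250 per well were exposed to compound or DMSO for 48 hr at 37 C, 5% CO2, then stained with Hoechst for 40 min. DNA content per nucleus was imaged (405 nm ex, 500-530 nm em).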

[7] = target: Phosphoglycerate kinase, glycosomal (Trypanosoma brucei brucei) (UniProt P07378); experiment: qHTS Validation Assay to Find Inhibitors of Phosphoglycerate Kinase (AID 504547); further: potency means the concentration at half of the fitted maximal effect
Chain of Phosphoglycerate kinase, glycosomal (Trypanosoma brucei brucei) (P07378 whole entry, looked up): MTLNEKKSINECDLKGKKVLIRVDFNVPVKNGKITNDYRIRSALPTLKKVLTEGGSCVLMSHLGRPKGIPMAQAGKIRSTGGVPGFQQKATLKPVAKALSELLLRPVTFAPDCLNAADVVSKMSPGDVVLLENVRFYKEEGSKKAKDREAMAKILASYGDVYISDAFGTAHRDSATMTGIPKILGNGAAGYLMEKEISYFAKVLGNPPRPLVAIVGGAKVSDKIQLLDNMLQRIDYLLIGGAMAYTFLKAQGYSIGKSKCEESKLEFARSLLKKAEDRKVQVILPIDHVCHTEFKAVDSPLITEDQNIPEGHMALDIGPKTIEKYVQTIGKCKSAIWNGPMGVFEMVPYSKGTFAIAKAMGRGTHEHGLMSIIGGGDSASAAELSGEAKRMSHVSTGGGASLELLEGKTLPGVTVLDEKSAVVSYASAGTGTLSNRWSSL
Summary of the method: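 Inhibition of the enzyme is judged by a Kinase-Glo Plus luminescent signal following a one-hour incubation at room temperature. Because 1,3-BPG is unstable, it is made in situ by GAPDH at 100nM final; no-PGK wells define the baseline.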

[8] = target: Galactokinase (Homo sapiens) (UniProt P51570); experiment: qHTS Validation Assay for Inhibitors of Human Galactokinase (GALK) (AID 493189)
Chain of Galactokinase (Homo sapiens) (P51570 whole entry, looked up): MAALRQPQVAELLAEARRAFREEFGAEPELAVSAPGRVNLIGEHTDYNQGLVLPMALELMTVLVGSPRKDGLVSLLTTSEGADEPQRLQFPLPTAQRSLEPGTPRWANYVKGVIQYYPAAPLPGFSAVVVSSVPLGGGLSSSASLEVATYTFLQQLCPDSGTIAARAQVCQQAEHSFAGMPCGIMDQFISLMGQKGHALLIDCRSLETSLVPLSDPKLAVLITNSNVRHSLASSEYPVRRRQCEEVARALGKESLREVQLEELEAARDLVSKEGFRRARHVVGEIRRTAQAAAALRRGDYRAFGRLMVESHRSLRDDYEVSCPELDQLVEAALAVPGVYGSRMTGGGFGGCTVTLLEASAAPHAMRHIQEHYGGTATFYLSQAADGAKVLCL
Summary of the method: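 Luminescence from leftover ATP (Kinase-Glo Plus, 10 min) served as read-out after a 1 h room-temperature reaction of 5 nM GALK, 100 uM galactose and 35 uM ATP at pH8.0.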

[9] = target: Peptidyl-prolyl cis-trans isomerase NIMA-interacting 1 (Homo sapiens) (UniProt Q13526); experiment: qHTS Validation Assay to Find Inhibitors of Pin1 (AID 504536; active means well fitted inhibition curve with a large enough effect in the polarisation, with a control signal flat, not every such curve was filed as active; the % refers to the polarisation; further: potency means the concentration at half of the fitted maximal effect)
Chain of Peptidyl-prolyl cis-trans isomerase NIMA-interacting 1 (Homo sapiens) (Q13526 whole entry, looked up): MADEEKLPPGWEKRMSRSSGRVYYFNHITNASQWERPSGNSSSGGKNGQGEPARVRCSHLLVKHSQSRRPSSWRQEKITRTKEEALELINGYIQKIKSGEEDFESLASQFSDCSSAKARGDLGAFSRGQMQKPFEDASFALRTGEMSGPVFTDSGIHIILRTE
Summary of the method: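 Fluorescence polarization competition: compounds (titration) displace HiFluor-488-labeled Pin1-1b peptide from Pin1 (0.3 uM final) in pH 7.5 HEPES buffer with DTT, 10 min at room temperature; %Activity normalized to no-enzyme wells, curves fitted.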

Which results are given for `N[C@@H](CC(=O)O)C(=O)O`?
Potency [1]: inactive; Potency [2]: inactive; activation [3]: 1.19% (inactive); Potency [4]: inactive; viability change [4]: -0.666%; outcome [5]: inactive; Potency [6]: inactive; Potency [7]: inactive

Which Potency [1] does the source give for `NCCCCCCCCCCN` here?
Its Potency is “inactive”.

And the Potency [2]?
The Potency was “inactive”.

What about the activation [3] of the same compound?
The activation was 0.938% (inactive).

And the outcome [5]?
Its outcome is “inactive”.

And the Potency [8]?
Its Potency is “inactive”.

And the Potency [6]?
The Potency was “inactive”.

And the Potency [9]?
Its Potency is “inactive”.

For `O=C(O)CNC(=O)C(CS)Cc1ccccc1` (centres undefined), which Potency [1] is on record?
The Potency was “inactive”.

What about the Potency [2] of the same compound?
The Potency was “inactive”.

What about the activation [3] of the same compound?
The activation was 0.625% (inactive).

And the Potency [4]?
Its Potency is “inactive”.

And the viability change [4]?
The viability change was 2.31%.

And the outcome [5]?
Its outcome is “inactive”.

What about the Potency [6] of the same compound?
The Potency was “inactive”.

What about the Potency [9] of the same compound?
The Potency was “inactive”.

What about the Potency [7] of the same compound?
Its Potency is “inactive”.

For `CC1(C)CCC=[N+]1[O-]`, which Potency [1] is on record?
The Potency was “inactive”.

And the Potency [2]?
The Potency was “inactive”.

What about the activation [3] of the same compound?
The activation was 1.19% (inactive).

And the outcome [5]?
Its outcome is “inactive”.

And the Potency [8]?
The Potency was “inactive”.

What about the Potency [6] of the same compound?
Its Potency is “inactive”.

What about the Potency [9] of the same compound?
The Potency was “inactive”.

What about the Potency [7] of the same compound?
Its Potency is “inactive”.

Which Potency [1] does the source give for `CC12C(=O)OC(=O)C1(C)C1CCC2O1` (centres undefined) here?
The Potency was 2.91 µM (active).

What about the Potency [2] of the same compound?
Its Potency is 14.6 µM (active).

And the activation [3]?
The activation was -0.25% (inactive).

What about the outcome [5] of the same compound?
The outcome was “inactive”.

And the Potency [8]?
The Potency was “inactive”.

And the Potency [6]?
The Potency was “inactive”.

And the Potency [9]?
The Potency was “inactive”.

And the Potency [7]?
Its Potency is “inactive”.

Which results are given for `COC(=O)c1c(C)[nH]c(C)c1C(=O)c1ccccc1Cc1ccccc1`?
Potency [1]: inactive; Potency [2]: inactive; activation [3]: 7.25% (inactive); Potency [4]: inactive; viability change [4]: -8.95%; outcome [5]: inactive; Potency [6]: inactive; Potency [9]: inactive; Potency [7]: inactive

What does the source list for `CC(=O)/C=C1\C(=O)N(C)c2ccccc21`?
Potency [1]: inactive; Potency [2]: inactive; Potency [4]: inactive; viability change [4]: -4.33%; outcome [5]: inactive; Potency [9]: inactive

Which Potency [1] does the source give for `CCNC(=O)[C@H]1O[C@@H](n2cnc3c(N)nc(NCCc4ccc(CCC(=O)O)cc4)nc32)[C@H](O)[C@@H]1O` here?
Its Potency is “inactive”.

What about the Potency [2] of the same compound?
Its Potency is “inactive”.

And the Potency [4]?
The Potency was “inactive”.

What about the viability change [4] of the same compound?
The viability change was 0.951%.

What about the outcome [5] of the same compound?
The outcome was “inactive”.

And the Potency [9]?
Its Potency is “inactive”.

What about the Potency [7] of the same compound?
The Potency was “inactive”.

Which results are given for `C=CC(C)=C[C@@]1(C)SC(=O)C(C)=C1O`?
Potency [1]: inactive; Potency [2]: inactive; Potency [4]: inactive; viability change [4]: 1.42%; outcome [5]: inactive; Potency [9]: inactive; Potency [7]: inactive

Which results are given for `OCC1O[C@H]([S-])[C@H](O)[C@@H](O)[C@@H]1O.[Au+]` (some centres undefined)?
Potency [1]: inactive; Potency [2]: inactive; Potency [4]: inactive; viability change [4]: -19.1%; outcome [5]: inactive; Potency [9]: 4.26 µM (active); Potency [7]: 8.49 µM (active)

For `C=CC(=O)c1ccc(CCCCCC)cc1`, which Potency [1] is on record?
The Potency was “inactive”.

And the Potency [2]?
The Potency was “inactive”.

What about the Potency [4] of the same compound?
The Potency was “inactive”.

And the viability change [4]?
Its viability change is -13%.

And the outcome [5]?
Its outcome is “inactive”.

What about the Potency [9] of the same compound?
The Potency was “inactive”.

Which Potency [1] does the source give for `Nc1nc(Cl)nc2c1ncn2[C@@H]1O[C@H](CO)[C@@H](O)[C@H]1O` here?
The Potency was “inactive”.

And the Potency [2]?
The Potency was “inactive”.

And the Potency [4]?
Its Potency is “inactive”.

And the viability change [4]?
Its viability change is -2.02%.

And the outcome [5]?
Its outcome is “inactive”.

And the Potency [9]?
The Potency was “inactive”.

And the Potency [7]?
The Potency was “inactive”.

Which Potency [1] does the source give for `CN(C)CCCO[C@@H]1[C@H]2OC(C)(C)O[C@H]2O[C@@H]1[C@H](O)CO` here?
Its Potency is “inactive”.

What about the Potency [2] of the same compound?
The Potency was “inactive”.

And the Potency [4]?
Its Potency is “inactive”.

And the viability change [4]?
The viability change was 3.16%.

And the outcome [5]?
The outcome was “inactive”.

What about the Potency [7] of the same compound?
The Potency was “inactive”.

With `NC(=S)c1ccc[n+]([C@@H]2O[C@@H](COP(=O)([O-])OP(=O)(O)OC[C@H]3O[C@@H](n4cnc5c(N)ncnc54)[C@H](OP(=O)(O)O)[C@@H]3O)C(O)C2O)c1` (some centres undefined) as the compound, how does the Potency [1] read?
Its Potency is “inactive”.

And the Potency [2]?
The Potency was “inactive”.

And the Potency [4]?
The Potency was “inactive”.

What about the viability change [4] of the same compound?
The viability change was -6.67%.

And the outcome [5]?
Its outcome is “inactive”.

And the Potency [7]?
Its Potency is “inactive”.

Which Potency [1] does the source give for `Clc1ccc(N2CCN(Cc3cc4ccccn4n3)CC2)cc1` here?
The Potency was “inactive”.

What about the Potency [2] of the same compound?
The Potency was “inactive”.

And the Potency [4]?
The Potency was “inactive”.

What about the viability change [4] of the same compound?
Its viability change is 2.97%.

And the outcome [5]?
Its outcome is “inactive”.

With `CO/S(=N\S(=O)(=O)c1ccc(Cl)cc1)c1ccc([N+](=O)[O-])cc1` (centres undefined) as the compound, how does the Potency [1] read?
Its Potency is “inactive”.

What about the Potency [2] of the same compound?
Its Potency is “inactive”.

And the Potency [4]?
The Potency was “inactive”.

What about the viability change [4] of the same compound?
The viability change was -1.86%.

And the outcome [5]?
The outcome was “inactive”.

And the Potency [9]?
Its Potency is “inactive”.

And the Potency [7]?
The Potency was “inactive”.

For `NC[C@H]1O[C@@H](n2cnc3c(N)ncnc32)[C@H](O)[C@@H]1O`, which Potency [1] is on record?
Its Potency is “inactive”.

What about the Potency [2] of the same compound?
Its Potency is “inactive”.

And the Potency [4]?
The Potency was “inactive”.

And the viability change [4]?
The viability change was 9.27%.

What about the outcome [5] of the same compound?
The outcome was “inactive”.

And the Potency [7]?
Its Potency is “inactive”.

Which Potency [1] does the source give for `C=C[C@@H]1CN2CC[C@@H]1C[C@H]2[C@H](O)c1ccnc2ccc(OC)cc12` here?
The Potency was “inactive”.

What about the Potency [2] of the same compound?
The Potency was “inactive”.

And the outcome [5]?
Its outcome is “inactive”.

And the Potency [6]?
Its Potency is “inactive”.

And the Potency [9]?
Its Potency is “inactive”.

And the Potency [7]?
The Potency was “inactive”.

Which Potency [1] does the source give for `CC(N)C(=O)OC(C)(C)Cc1ccc(Cl)cc1` (centres undefined) here?
The Potency was “inactive”.

What about the Potency [2] of the same compound?
The Potency was “inactive”.

And the Potency [4]?
The Potency was “inactive”.

And the viability change [4]?
The viability change was 7.67%.

What about the outcome [5] of the same compound?
Its outcome is “inactive”.

What about the Potency [7] of the same compound?
Its Potency is “inactive”.

Which Potency [1] does the source give for `CCN(CC)c1ncnc2c1ncn2[C@@H]1O[C@H](COP(=O)(O)OP(=O)(O)C(Br)(Br)P(=O)(O)O)[C@@H](O)[C@H]1O` here?
Its Potency is “inactive”.

And the Potency [2]?
Its Potency is “inactive”.

And the outcome [5]?
Its outcome is “inactive”.

And the Potency [7]?
The Potency was “inactive”.

Which Potency [1] does the source give for `Nc1ncnc2c1ncn2[C@@H]1O[C@H](COP(=O)(O)CP(=O)(O)OP(=O)(O)O)[C@@H](O)[C@H]1O` here?
The Potency was “inactive”.

What about the Potency [2] of the same compound?
Its Potency is “inactive”.

What about the Potency [4] of the same compound?
The Potency was “inactive”.

What about the viability change [4] of the same compound?
Its viability change is -5.53%.

What about the outcome [5] of the same compound?
Its outcome is “inactive”.

What about the Potency [7] of the same compound?
Its Potency is “inactive”.

For `O=C(c1ccc(Cl)cc1)N1CCN(c2ccc([N+](=O)[O-])c3ncccc23)CC1`, which Potency [1] is on record?
Its Potency is “inactive”.

And the Potency [2]?
The Potency was 20.6 µM (active).

What about the outcome [5] of the same compound?
The outcome was “inactive”.

Source: PubChem BioAssay (NCATS)
